# Data: PubChem BioAssay (NCATS)
# Records with an inconclusive call do not appear. Calls of active or inactive are those of the source. Calls come from the whole dose curve; as a rule, active = well fitted inhibition curve with a large enough effect; inconclusive = small, poorly fitted or top-dose-only effect; inactive = flat fitted curve, though single readings scatter.
# Molecular target: Ubiquitin carboxyl-terminal hydrolase 1 (Homo sapiens) (UniProt O94782)
# Test: Inhibitors of USP1/UAF1: Pilot qHTS (AID 504865); note: nearly all actives have a fitted effect of over 35% in size;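 for activity change, negative = inhibition: rhodamine fluorescence freed from ubiquitin-rhodamine substrate followed over time; top concentration of the series differs between compounds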
# Settings: purified USP1/UAF1, Ub-rhodamine cleavage fluorescence; series mostly up to 114 µM; activity change, negative = inhibition: at the top concentration
# Method in brief: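 USP1/UAF1 complex at 1 nM preincubated 15 min at room temperature with compound, then Ub-Rho substrate added at 150 nM final. Fluorescence (480/540 nm) read kinetically in 50 mM HEPES pH 7.8, 0.5 mM EDTA, 1 mM TCEP, 0.1 mg/ml BSA, 0.01% Tween-20.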
# % is set by controls: 0 for no effect and ±100 for the full control effect; potency is the fitted concentration of half-maximal effect.
# Ubiquitin carboxyl-terminal hydrolase 1 (Homo sapiens), sequence (O94782 whole entry, looked up): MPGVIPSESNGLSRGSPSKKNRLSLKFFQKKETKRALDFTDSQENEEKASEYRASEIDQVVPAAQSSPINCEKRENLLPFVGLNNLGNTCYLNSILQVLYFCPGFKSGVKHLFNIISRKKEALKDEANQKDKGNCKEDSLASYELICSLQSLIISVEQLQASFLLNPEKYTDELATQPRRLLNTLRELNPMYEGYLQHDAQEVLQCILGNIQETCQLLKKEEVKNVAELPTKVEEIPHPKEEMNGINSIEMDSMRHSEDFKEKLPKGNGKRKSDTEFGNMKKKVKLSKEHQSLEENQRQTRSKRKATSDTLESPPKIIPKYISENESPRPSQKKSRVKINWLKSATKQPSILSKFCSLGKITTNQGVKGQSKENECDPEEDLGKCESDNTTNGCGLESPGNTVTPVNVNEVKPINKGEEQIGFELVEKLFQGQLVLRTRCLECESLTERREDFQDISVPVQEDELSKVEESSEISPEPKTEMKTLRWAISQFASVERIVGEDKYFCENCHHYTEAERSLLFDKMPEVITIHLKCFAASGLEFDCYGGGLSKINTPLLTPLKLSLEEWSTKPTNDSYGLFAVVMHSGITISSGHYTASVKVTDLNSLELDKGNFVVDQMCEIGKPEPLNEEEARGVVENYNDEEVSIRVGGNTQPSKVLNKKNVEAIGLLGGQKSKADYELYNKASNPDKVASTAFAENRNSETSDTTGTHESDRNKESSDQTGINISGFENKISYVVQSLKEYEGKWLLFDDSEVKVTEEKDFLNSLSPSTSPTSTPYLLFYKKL
Compound,"activity change, negative = inhibition",Potency
CN(C)CCCOc1nn(Cc2ccccc2)c2ccccc12,-7.58% [at 54.9 µM] (inactive),
CCN1CCN(c2cc3c(cc2F)c(=O)c(C(=O)O)cn3C2CC2)CC1,-2.34% (inactive),
CCOc1ccc2nc3cc(N)ccc3c(N)c2c1,,50.1 µM (active)
CC(=O)Oc1ccc(C(=C2CCCCC2)c2ccc(OC(C)=O)cc2)cc1,-10.2% (inactive),
COc1ccc(CN2CCN(C(c3ccc(F)cc3)c3ccc(F)cc3)CC2)c(OC)c1OC,-12.1% (inactive),
CC(C)=CCC1C(=O)N(c2ccccc2)N(c2ccccc2)C1=O,-4.87% [at 54.9 µM] (inactive),
CCCCN1CCCC1C(=O)Nc1c(C)cc(C)cc1C (configuration not stated),1.06% (inactive),
CCCCc1nc(Cl)c(CO)n1Cc1ccc(-c2ccccc2-c2nn[nH]n2)cc1,-5.78% (inactive),
O=C(O)CNC(=O)c1ccccc1,1.97% (inactive),
C[C@@H](CN(C)C)CN1c2ccccc2Sc2ccccc21,2.1% [at 54.9 µM] (inactive),
CC(=O)OCC(=O)NCCCOc1cccc(CN2CCCCC2)c1,-9.65% (inactive),
CN1CCN(CCCN2c3ccccc3Sc3ccc(S(=O)(=O)N(C)C)cc32)CC1,-3.92% [at 54.9 µM] (inactive),
CCN(CC)C(=O)N1CCN(C)CC1,-2.59% [at 54.9 µM] (inactive),
COc1cc2c(cc1OC)C(=O)C(CC1CCN(Cc3ccccc3)CC1)C2 (configuration not stated),-4.73% (inactive),
COCc1c(C(C)C)nc(C(C)C)c(/C=C/[C@@H](O)C[C@@H](O)CC(=O)O)c1-c1ccc(F)cc1,-9.29% (inactive),
COc1cc(C(=S)N2CCOCC2)cc(OC)c1OC,-4.5% (inactive),

Compound,"activity change, negative = inhibition",Potency
NCCC(O)(P(=O)(O)O)P(=O)(O)O,-0.188% (inactive),
Cc1c(C(N)=O)cc([N+](=O)[O-])cc1[N+](=O)[O-],-8.94% (inactive),
C[C@]12CCC(=O)C=C1CC[C@H]1[C@@H]3CC[C@](O)(C(=O)CO)[C@@]3(C)C[C@H](O)[C@@]12F,-6.91% (inactive),
CC(O)(P(=O)(O)O)P(=O)(O)O,,inactive
O=c1c(-c2ccccc2)c1-c1ccccc1,-4.29% (inactive),
CCCOC(C(=O)OC1CCN(C)CC1)(c1ccccc1)c1ccccc1,-14.9% (inactive),
COc1ccc(OC)c(C(O)CNC(=O)CN)c1 (configuration not stated),-13.7% (inactive),
COc1cc(OC)cc(OC)c1,-7.57% (inactive),
CC(=O)c1ccc2c(c1)N(CCCN1CCC(CCO)CC1)c1ccccc1S2,-3.37% [at 54.9 µM] (inactive),
CN1C(CCl)Nc2cc(Cl)c(S(N)(=O)=O)cc2S1(=O)=O (configuration not stated),-8.1% (inactive),
CCCCCCCCCCOCC(O)CN (configuration not stated),-12.1% (inactive),
Cc1ccnc(NS(=O)(=O)c2ccc(N)cc2)n1,-12.9% [at 54.9 µM] (inactive),
CCN(CC)CCNC(=O)COc1ccc(Cl)cc1,-2.13% (inactive),
Cc1c(C(C)C)c(=O)n(-c2ccccc2)n1C,-5.26% (inactive),
C/C=C/c1ccc(OC)cc1,-4.18% (inactive),
Oc1c(I)cc(Cl)c2cccnc12,,inactive
